Potency and affinity values are given separately.
Tests used:
Klebsiella pneumoniae = details: Concentration 32 ug.mL-1; ASSAY_TEST Inhibition of Bacterial Growth; detection method Absorption (OD600); MEDIA CAMHB; plate type 384well; NBS; CORNING #3640; time 18 hr
Candida albicans = details: 32 ug/mL
Cryptococcus neoformans = details: Concentration 32 ug.mL-1; ASSAY_TEST Inhibition of Fungal Growth; detection method Resazurin; Absorption (OD600-OD570); plate type 384well; NBS; CORNING #3640

| SMILES | Inhibition (Klebsiella pneumoniae) | Inhibition (Candida albicans) | Inhibition (Cryptococcus neoformans) |
| --- | --- | --- | --- |
| COC1=C(C#N)CCC(=O)N1 | 12.74% | 0.89% | -77.28% |
| COC(=O)C(=Cc1ccc(OC)cc1)NC(C)=O | 12.98% | -0.11% | -2.55% |
| N#C[C@]1(Br)C(=N)Oc2ccc3ccccc3c2[C@@H]1c1ccc([N+](=O)[O-])cc1 | 5.78% | 6.21% | -3.1% |
| Cl.ClCCCC1CCNCC1 | 10.49% | 0.27% | -2.91% |
| CCOC(=O)c1cc2cc(OC(=O)Oc3ccc([N+](=O)[O-])cc3)ccc2[nH]1 | 0.96% | 0.86% | -63.93% |
| Cc1nc(NO)c2c(C)nn(-c3ccccc3)c2n1 | 17.6% | 0.21% | -3.47% |
| Nc1c2c(nc3c1c1ccccc1n3Cc1ccccc1)CCCC2 | 9.09% | 1.09% | -84.21% |
| COc1cc(C2c3c(nc4c(c3N)CCCC4)Oc3ccc4ccccc4c32)cc(OC)c1OC (centres undefined) | 23.56% | 1.11% | -4.42% |
| N#Cc1cc(Br)cc(Br)c1N | -0.57% | 4.77% | -9.46% |
| CCOC(=O)C1=C(C)OC(N)=C(C#N)C1c1cccs1 (centres undefined) | 7.75% | 0.39% | -27.56% |
| N#Cc1cccnc1Cl | 9.13% | -0.53% | -53.41% |
| CC1=C(CO)C(c2ccc(C#N)cc2)C(C#N)=C(N)O1 (centres undefined) | 10.02% | 5.46% | -8.41% |
| COc1ccc2c(c1)cc(CN(C)Cc1cn(Cc3ccccc3)nn1)n2C | 5.47% | 2.23% | -55.57% |
| C#CCN(C)Cc1cc2cc(OCCCCC3CCN(Cc4ccccc4)CC3)ccc2n1C | 10.12% | 2.73% | -48.77% |
| Cl.Nc1c2c(nc3c1C(c1ccccc1)c1ccc4ccccc4c1O3)CCCC2 (centres undefined) | 22.34% | 1.77% | -1.1% |
| COc1cc(C=NNC(=O)Cc2c[nH]c3ccccc23)ccc1O | -2.6% | 0.74% | -1.83% |
| O=C1NC(=S)N/C1=C\c1c[nH]c2ccccc12 | 4.51% | -0.31% | -1.8% |
| CCOC(=O)C1=C(C)OC(N)=C(C#N)C1c1ccccc1 (centres undefined) | 11.23% | 6.07% | -42.71% |
| CCCC(C)NNC(=O)c1cc2ccccc2[nH]1 (centres undefined) | -0.18% | 0.67% | -3.77% |
| COc1ccc(-c2cc(-c3cc4ccccc4nc3Cl)cc(=O)[nH]2)cc1 | 10.14% | -0.7% | -53.36% |
| CS(=O)(=O)O[C@H]1CC[C@H](OS(C)(=O)=O)CC1 | 13.68% | 3.52% | -30.83% |
| Cc1nn(-c2ccccc2)c2ncn3nc(-c4ccccc4)nc3c12 | 14.39% | 1.63% | -1.31% |
| C#CCNc1ccc(Cl)nn1 | 15.08% | 3.36% | -43.23% |
| Cl.N#Cc1cc(C#N)c(N2CCCC2)nc1Cl | 14.18% | 3.61% | -52.24% |
| COC(=O)C1(NC(=O)c2ccccc2)CC1c1ccccc1 (centres undefined) | 3.5% | 0.07% | -1.1% |

| SMILES | Inhibition (Klebsiella pneumoniae) | Inhibition (Candida albicans) | Inhibition (Cryptococcus neoformans) |
| --- | --- | --- | --- |
| COc1ccc2cc(C3C4=C(CC(C)(C)CC4=O)Oc4nc5c(c(N)c43)CCC5)c(Cl)nc2c1 (centres undefined) | 7.42% | 10.1% | -1.53% |
| CN(C)c1ccc(C(=NNC(=O)c2cc3ccccc3[nH]2)c2ccc(N(C)C)cc2)cc1 | -1.36% | -0.9% | -8.51% |
| c1ccc(Cn2ccc3ccccc32)cc1 | 13.32% | 4.28% | -3.9% |
| OCc1c(-c2ccc(Br)cc2)nc2ccccn12 | 16.84% | 4.83% | -4.79% |
| CSC1=NC(=Cc2cn(C(c3ccccc3)(c3ccccc3)c3ccccc3)c3ccccc23)C(=O)N1C | -25.3% | -0.44% | -10.07% |
| C=C1CN(C)c2c(C#N)cc(C#N)c(=N)n21 | 9.83% | 2.03% | -52.46% |
| CCOC(=O)C1=C(C)Oc2nc3c(c(N)c2C1c1ccc(O)c(OC)c1)CCC3 (centres undefined) | 2.99% | 0.9% | -66.64% |
| N#Cc1c(N)nc(NC2CCN(Cc3ccccc3)CC2)c(C#N)c1-c1ccccc1 | 9.32% | 2.69% | -66.18% |
| Cc1ccc(CNNC(=O)c2cc3ccccc3n2C)cc1 | -14.45% | 1.69% | -0.2% |
| Nc1c2c(nc3c1C(c1ccc([N+](=O)[O-])cc1)c1ccc4ccccc4c1O3)CCCC2 (centres undefined) | -17.7% | -1.86% | -5.85% |
| COc1ccc(CNNC(=O)c2cc3ccccc3[nH]2)cc1O | 4.75% | 0.7% | 0.55% |
| CSC1=NC(=Cc2cn(C)c3ccccc23)C(=O)N1C | -7.62% | 1.89% | -7.7% |
| Cn1ccnc1C1C2=C(CC(C)(C)CC2=O)Oc2nc3c(c(N)c21)CCCC3 (centres undefined) | 9.51% | 1.3% | -60.42% |
| Nc1c2c(nc3c1C(c1ccc(Cl)c(Cl)c1)c1ccc4ccccc4c1O3)CCCC2 (centres undefined) | -10.24% | 4.63% | -2.87% |
| N#Cc1cc(C#N)c(N2CCCC2)nc1N1CCCC1 | 22.43% | -0.31% | -5.24% |
| CCOC(=O)c1cc2cc(O)ccc2n1C(=O)OC(C)(C)C | 2.98% | 1.56% | -9.8% |
| CCOc1nc(N)c(C#N)cc1C#N | 12.55% | 44.3% | -83.12% |
| CCOC(=O)/C(C#N)=C\c1ccc(Cl)cc1 | 4.33% | -0.09% | -5.03% |
| CC(=O)Oc1ccc(C=C2N=C(c3ccccc3)OC2=O)c(OC(C)=O)c1 | 2.13% | 3.75% | -6.54% |
| O=C(N/N=C/c1c[nH]c2ccccc12)c1cc2ccccc2[nH]1 | 11.64% | 0.51% | -6.47% |
| Cl.NC1(C(=O)O)CC1c1ccccc1 (centres undefined) | 9.92% | 1.66% | -5.74% |
| O=C(N[C@H]1CC[C@@H](Br)[C@@H](Br)C1)C(F)(F)F | 11.37% | 9.4% | -47.65% |
| Cc1n[nH]c2c1C(c1ccc([N+](=O)[O-])cc1)C(C#N)=C(N)O2 (centres undefined) | -7.74% | 3.15% | -4.51% |
| Cc1[nH]nc2c1C(c1cccc([N+](=O)[O-])c1)C(C#N)=C(N)O2 (centres undefined) | 18.43% | -0.54% | -0.61% |
| COc1ccc(C2C(C#N)=C(N)Oc3c2ccc2ccccc32)c(OC)c1 (centres undefined) | 2.23% | 0.21% | -2.04% |

| SMILES | Inhibition (Klebsiella pneumoniae) | Inhibition (Candida albicans) | Inhibition (Cryptococcus neoformans) |
| --- | --- | --- | --- |
| Nc1nc(N)c(C=O)c(-c2ccccc2)c1C=O | -1.67% | 9.69% | -7.8% |
| NC(=O)N/N=C/c1c[nH]c2ccccc12 | 23.24% | 0.31% | -3.05% |
| CC1CN(C)c2c(C#N)c(-c3ccccc3)c(C#N)c(=N)n21 (centres undefined) | 18.9% | 1.63% | -66.3% |
| C=C=CCN(C)Cc1cc2ccccc2n1C.O=C(O)C(=O)O | 9.39% | 1.88% | -29.39% |
| CCCC(C)NNC(=O)Cc1c[nH]c2ccccc12 (centres undefined) | 6.53% | 0.38% | 5.38% |
| CC1=C(C(=O)O[C@@H]2C[C@@]3(C)CC[C@H]2C3(C)C)C(c2ccccc2)C(C#N)=C(N)O1 (some centres undefined) | -1.66% | 15.2% | -2.45% |
| Cn1c(C(=O)O)cc2cc(OCCCC3CCN(Cc4ccccc4)CC3)ccc21 | 12.92% | 6.79% | -100.02% |
| CCOc1nc2nc3c(c(N)c2cc1C#N)CCCC3 | -2% | 2.23% | -62.45% |
| CNC(=O)NC1(C(=O)O)CC1c1ccccc1 (centres undefined) | 13.01% | 0.9% | -2.43% |
| CCOC(=O)/C(=C\c1ccccc1)C(=O)c1ccccc1 | -3.55% | 3.73% | -2.93% |
| CCOc1nc2nc(C)c(C=C3CCN(Cc4ccccc4)CC3)cc2c(-c2ccccc2)c1C#N | 20.16% | 2.44% | -63.91% |
| N#Cc1c(N)nc(Cl)c(C#N)c1-c1ccccc1 | 1.22% | 6.28% | -2.34% |
| O=C(N/N=C/c1ccc(Cl)cc1)c1cc2ccccc2[nH]1 | -19.43% | 3.28% | -0.9% |
| Cc1ccc(C=C2N=C(c3ccccc3)OC2=O)cc1 | 9.43% | -0.14% | -5.42% |
| COc1ccc(C2c3c(nc4c(c3N)CCCC4)Oc3ccc4ccccc4c32)cc1 (centres undefined) | 8.01% | 0.67% | 1.85% |
| N#CC1=C(Cl)Oc2c(ccc3ccccc23)C1c1ccc([N+](=O)[O-])cc1 (centres undefined) | 16.96% | 10.5% | -69.24% |
| Cc1cc(Br)cc(C)c1NC=C(C#N)C#N | -18.28% | 1.62% | -6.77% |
| CCOC(=O)/C(C#N)=C\c1ccc([N+](=O)[O-])cc1 | 10.6% | 5.79% | -3.2% |
| O=C1SC(SCc2ccccc2)=NC1=Cc1ccccc1 | 8.07% | 1.92% | -3.98% |
| CC#CCN(C)Cc1cc2cc(OCc3ccccc3)ccc2n1C.O=C(O)C(=O)O | 22.38% | 3.08% | -0.27% |
| N#CC1=C(N)Oc2c(ccc3ccccc23)C1c1cccc([N+](=O)[O-])c1 (centres undefined) | 11.95% | 2.35% | -36.01% |
| COc1ccc(C2c3c(ccc4ccccc34)OC(=N)C2(Br)C#N)cc1 (centres undefined) | 10.22% | 17.9% | -84.01% |
| COc1cccc(C2C(C#N)=C(N)Oc3c2ccc2ccccc32)c1 (centres undefined) | 8.5% | 3.73% | -38.21% |
